The record followed here is PubChem BioAssay (EPA / NIEHS).

Molecules are shown by their SMILES. Results filed as inconclusive are left out. Activity calls are given as the source filed them. The calls were made as follows, unless noted: active = hit-call score of the fitted dose curve at least 0.9, where 1 is the maximum; inconclusive = response in the unintended direction; inactive = score below 0.9.

The term AC50 denotes the concentration giving half of the maximal activity seen.

Experiment [1] in a line: Tanguay_ZF_120hpf_CIRC_legacy: (Legacy) Oregon State University Tanguay Lab 120 Hour Post-fertilization zebrafish Assay for Circulatory Malformation (AID 2283651). The gist of the method:
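Embryos are dechorionated at 4 hpf, plated one per well at 6 hpf, then held under static exposure at 28C until 120 hpf. Malformations are recorded as binary calls; mortality excludes other endpoints.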

Experiment [2] can be described thus: CCTE_Padilla_ZF_144hpf_TERATOSCORE: (Legacy) CCTE's 144 Hour Post-fertilization zebrafish Assay Teratoscore, Padilla Lab (AID 2283679; active = hit-call score of the fitted dose curve at least 0.9, where 1 is the maximum; inactive = score below 0.9;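 also: zebrafish embryos with chorions exposed by immersion from 6-8 hpf to 5 dpf with daily renewal; teratogenicity score from eye scoring of death hatching and malformations at 144 hpf; higher score means more developmental defects relative to DMSO baseline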). The gist of the method:
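Larvae scored by eye at 144 hpf for death, hatching and malformations after a day in clean Hanks'. Before that, daily-renewed exposure at 80 uM (0.4% DMSO, 26C) from roughly 6-8 hpf through 5 dpf, 4 embryos per chemical.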

For experiment [3], the target named is Cytochrome P450 2C18 (Homo sapiens) (UniProt P33260). Nature of the experiment: NVS_ADME_hCYP2C18: NovaScreen (NVS) CYP450-related Enzyme Activity (ADME) Assay for human CYP2C18 (AID 2283103; active = hit-call score of the fitted dose curve at least 0.9, where 1 is the maximum; inactive = score below 0.9). The essentials:
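Enzyme activity measured by fluorescence 0.5 h after compound addition, using recombinant CYP2C18 and a specific substrate. Actives from duplicate 10 uM screening were retested in concentration series (top 20 uM); acetonitrile served as negative baseline.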

Experiment [4] deals with chicken Androgen Receptor (AR), gene 422165. Kind of experiment: ATG_chAR_XSP1: Attagene TRANS-FACTORIAL Multi-Species (XSP1) HepG2 Assay for chicken Androgen Receptor (AR) (AID 2283768). The gist of the method:
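Reporter mRNA read by RT-PCR with fluorescent labelling and capillary electrophoresis 24 h after chemical dosing of transiently transfected HepG2 cells. Chicken AR-Gal4 chimera, partially stimulated with 3 nM 6-alpha-fluorotestosterone; activity fitted upward relative to DMSO.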

The test system of experiment [5] is frog Estrogen Receptor (ESR2), gene 100174814. Nature of the experiment: ATG_frER2_XSP1: Attagene TRANS-FACTORIAL Multi-Species (XSP1) HepG2 Assay for frog Estrogen Receptor (ESR2) (AID 2283774). The gist of the method:
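Reporter mRNA from a multiplexed TRANS system, measured by RT-PCR with fluorescent labelling and capillary electrophoresis, 24 hours after chemical exposure. Human HepG2 liver cells carried exogenous frog ER-Gal4 chimera; medium included 3 nM 6-alpha-fluorotestosterone; increases versus DMSO analysed.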

Experiment [6] relates to zebrafish Estrogen Receptor (ESR2A), gene 317734. Kind of experiment: ATG_zfER2a_XSP1: Attagene TRANS-FACTORIAL Multi-Species (XSP1) HepG2 Assay for zebrafish Estrogen Receptor (ESR2A) (AID 2283778). The gist of the method: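 Reporter transcripts were quantified by RT-PCR, 6-FAM labelling, HpaI digestion and capillary electrophoresis after 24 h dosing. The cells were HepG2 transiently carrying a zebrafish ER2a–Gal4 construct plus multiplexed UAS reporters; medium contained 3 nM 6-alpha-fluorotestosterone.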

Experiment [7] has as its system turtle Androgen Receptor (AR), gene 101947425. Kind of experiment: ATG_trAR_XSP1: Attagene TRANS-FACTORIAL Multi-Species (XSP1) HepG2 Assay for turtle Androgen Receptor (AR) (AID 2283786). The gist of the method: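 Partial androgen stimulation is provided by 3 nM 6-alpha-fluorotestosterone in a multi-species trans-factorial panel expressing a turtle AR–GAL4 fusion in HepG2. After 24 h, reporter mRNA is measured by RT-PCR and capillary electrophoresis and fitted upward against DMSO.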

Experiment [8] concerns the target Estrogen receptor beta (Homo sapiens) (UniProt Q92731). Kind of experiment: ATG_hERb_XSP1: Attagene TRANS-FACTORIAL Multi-Species (XSP1) HepG2 Assay for human Estrogen Receptor (ESR2) (AID 2283788). The essentials:
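HepG2 cells transiently transfected with multiplexed GAL4-UAS reporter units carrying chimeric human ERβ-Gal4; 24 h compound exposure with 3 nM 6-alpha-fluorotestosterone present. Reporter mRNA quantified by RT-PCR, FAM labelling and capillary electrophoresis; gain-of-signal fitted versus DMSO.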

Experiment [9] is described as follows: ATG_M_19_XSP1: Attagene TRANS-FACTORIAL Multi-Species (XSP1) HepG2 Assay for M19 Transcription Factor (Internal Marker) (AID 2283798). The essentials:
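Readout is reporter mRNA induction quantified via RT-PCR, 6-FAM labeling, HpaI digestion and capillary electrophoresis, fitted in the positive direction versus DMSO baseline. Transfected HepG2 cells exposed 24 h, medium including 3 nM 6-alpha-fluorotestosterone.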

Experiment [10] in a line: ATG_M_32_XSP1: Attagene TRANS-FACTORIAL Multi-Species (XSP1) HepG2 Assay for M32 Transcription Factor (Internal Marker) (AID 2283799). The gist of the method: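 Reporter transcripts from the M32 internal-control unit measured by RT-PCR, FAM labelling, HpaI digestion and capillary electrophoresis after 24 h compound exposure of transfected HepG2, 3 nM 6-alpha-fluorotestosterone included; DMSO baseline, positive-direction fit.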

Experiment [11] has as its system zebrafish Peroxisome Proliferator-activated Receptor gamma (PPARg), gene 557037. Nature of the experiment: ATG_zfPPARg_XSP1: Attagene TRANS-FACTORIAL Multi-Species (XSP1) HepG2 Assay for zebrafish Peroxisome Proliferator-activated Receptor gamma (PPARg) (AID 2283801). The gist of the method: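 Trans-activation readout of chimeric zebrafish PPARg–GAL4 in transiently transfected human HepG2 cells, 24 h chemical exposure (medium includes 3 nM 6-alpha-fluorotestosterone). Reporter transcripts measured by RT-PCR and capillary electrophoresis, fitted as gain over DMSO.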

Experiment [12] concerns turtle Thyroid Hormone Receptor, alpha (TRa), gene 101949057. Kind of experiment: ATG_trTRa_XSP1: Attagene TRANS-FACTORIAL Multi-Species (XSP1) HepG2 Assay for turtle Thyroid Hormone Receptor, alpha (TRa) (AID 2283806). The essentials:
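After 24 h chemical exposure, reporter transcripts were measured by RT-PCR with fluorescent primer extension, HpaI digestion and capillary electrophoresis. Cells were transiently transfected HepG2 expressing exogenous NR-Gal4 chimeras; medium contained 3 nM 6-alpha-fluorotestosterone; fitted upward relative to DMSO.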

The target in experiment [13] is human Thyroid hormone Receptor beta (TRb), THRB (gene 7068) (UniProt P10828). Kind of experiment: ATG_hTRb_XSP1: Attagene TRANS-FACTORIAL Multi-Species (XSP1) HepG2 Assay for human Thyroid hormone Receptor beta (TRb) (AID 2283808). The gist of the method: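 Readout is reporter mRNA induction measured by RT-PCR, fluorescent labelling and capillary electrophoresis, fitted upward relative to DMSO. Transiently transfected human HepG2 cells expressing NR-Gal4 chimeras were dosed for 24 h, medium containing 3 nM 6-alpha-fluorotestosterone.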

Experiment [14] deals with zebrafish Thyroid Hormone Receptor beta (TRb), thrb (gene 30607) (UniProt Q9PVE4). Nature of the experiment: ATG_zfTRb_XSP1: Attagene TRANS-FACTORIAL Multi-Species (XSP1) HepG2 Assay for zebrafish Thyroid Hormone Receptor beta (TRb) (AID 2283809). The essentials:
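HepG2 cells transiently transfected with multiplexed GAL4-UAS reporter units expressing chimeric zebrafish TRb–Gal4. Dosed 24 h with 3 nM 6-alpha-fluorotestosterone present; reporter mRNA measured by RT-PCR, HpaI digestion and capillary electrophoresis; gain of signal versus DMSO.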

Experiment [15] deals with frog Estrogen Receptor (ER2), gene 100174814. Nature of the experiment: ATG_frER2_XSP2: Attagene TRANS-FACTORIAL Multi-Species (XSP2) HepG2 Assay for frog Estrogen Receptor (ER2) (AID 2283828). The essentials: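 Read-out: reporter transcript levels by RT-PCR with 6-FAM primer extension, HpaI digestion and capillary electrophoresis, scored as induction over DMSO control. Transfected HepG2 carrying Xenopus ER2–GAL4 chimera; compounds incubated 24 h.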

Experiment [16] deals with turtle Thyroid Hormone Receptor, alpha (TRa), gene 101949057. Nature of the experiment: ATG_trTRa_XSP2: Attagene TRANS-FACTORIAL Multi-Species (XSP1) HepG2 Assay for turtle Thyroid Hormone Receptor, alpha (TRa) (AID 2283834).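 Also: hits raise reporter mRNA over the DMSO baseline so AC50 marks activators.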 The gist of the method: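 Readout: reporter mRNA induction, fluorescence after RT-PCR, HpaI digestion and capillary electrophoresis. Transiently transfected HepG2, exogenous NR-Gal4 chimera driving GAL4-UAS reporter, 24 h compound exposure. Activity fitted upward relative to DMSO baseline.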

Experiment [17] concerns the target human Thyroid hormone Receptor alpha (TRa), THRA (gene 7067) (UniProt P10827). Kind of experiment: ATG_hTRa_XSP2: Attagene TRANS-FACTORIAL Multi-Species (XSP2) HepG2 Assay for human Thyroid hormone Receptor alpha (TRa) (AID 2283838). The gist of the method:
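Reporter transcripts were read by RT-PCR with fluorescent primer extension, HpaI digestion and capillary electrophoresis. These came from HepG2 cells carrying multiplexed TRa-Gal4 TRANS constructs, harvested 24 hours after dosing. The medium also held 6-alpha-fluorotestosterone (3 nM) and norgestrel (1.5 nM), and increases were fitted against DMSO.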

Experiment [18] addresses frog Thyroid hormone Receptor alpha (TRa), thra-a (gene 397942) (UniProt P15204). Nature of the experiment: ATG_frTRa_XSP2: Attagene TRANS-FACTORIAL Multi-Species (XSP2) HepG2 Assay for frog Thyroid hormone Receptor alpha (TRa) (AID 2283839). The essentials: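 Read-out: fluorescent reporter-transcript fragments resolved by capillary electrophoresis after RT-PCR and HpaI cut. Human HepG2 liver cells carry a transfected frog TRα-Gal4 chimera driving a UAS reporter; 24 h exposure, DMSO baseline, positive-direction fit.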

For experiment [19], the target named is Thyroid hormone receptor alpha (Rattus norvegicus) + Thyroid hormone receptor beta (Rattus norvegicus) (UniProt P18113+P63059). Kind of experiment: TOX21_TR_LUC_GH3_Agonist_Followup: Tox21 GH3 Thyroid Hormone Receptor Agonism Luciferase Follow-Up Assay (AID 2283939). The gist of the method:
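Agonist-mode confirmatory run: 15 concentrations (5 nM to 92 uM final) on GH3 rat pituitary cells, 24 h at 37C/5% CO2, T3 as positive control. Luminescence read with ONE-Glo after 30 min.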

For another experiment, the target named is THRA (gene 7067) (UniProt P10827). Nature of the experiment: TOX21_TRA_COA_Agonist_Followup_ratio: Tox21 Thyroid Hormone Receptor alpha Agonism through Coactivator Recruitment Follow-Up Assay, Ratio (AID 2283948; active = hit-call score of the fitted dose curve at least 0.9, where 1 is the maximum; inactive = score below 0.9). The essentials: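 GST-TRa LBD 2.5 nM + 0.10% BSA + cpd; add fluorescein-SRC-2 200 nM, Tb-anti-GST 2 nM. TR-FRET ex 340, em 520/495 ratio. Norm: DMSO 0%, T3 100%; gain-of-signal fit.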
Sequence of THRA (gene 7067) (P10827 whole entry, looked up, the tested form may be a part): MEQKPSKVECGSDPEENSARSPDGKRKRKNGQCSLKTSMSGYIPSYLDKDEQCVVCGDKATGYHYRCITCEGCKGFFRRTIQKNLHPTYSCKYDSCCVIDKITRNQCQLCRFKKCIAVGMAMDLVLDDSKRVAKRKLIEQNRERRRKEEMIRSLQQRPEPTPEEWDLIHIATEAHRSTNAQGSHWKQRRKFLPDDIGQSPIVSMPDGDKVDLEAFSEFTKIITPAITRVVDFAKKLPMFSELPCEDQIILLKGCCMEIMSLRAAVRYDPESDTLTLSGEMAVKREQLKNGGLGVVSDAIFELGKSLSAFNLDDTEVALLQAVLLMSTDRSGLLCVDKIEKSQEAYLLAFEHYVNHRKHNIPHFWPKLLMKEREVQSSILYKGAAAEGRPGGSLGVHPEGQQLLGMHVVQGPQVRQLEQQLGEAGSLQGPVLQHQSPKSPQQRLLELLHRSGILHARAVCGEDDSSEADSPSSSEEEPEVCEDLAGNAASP

Sequence of human Thyroid hormone Receptor alpha (TRa), THRA (gene 7067) (P10827 whole entry, looked up, the tested form may be a part): as above
Sequence of human Thyroid hormone Receptor beta (TRb), THRB (gene 7068) (P10828 whole entry, looked up, the tested form may be a part): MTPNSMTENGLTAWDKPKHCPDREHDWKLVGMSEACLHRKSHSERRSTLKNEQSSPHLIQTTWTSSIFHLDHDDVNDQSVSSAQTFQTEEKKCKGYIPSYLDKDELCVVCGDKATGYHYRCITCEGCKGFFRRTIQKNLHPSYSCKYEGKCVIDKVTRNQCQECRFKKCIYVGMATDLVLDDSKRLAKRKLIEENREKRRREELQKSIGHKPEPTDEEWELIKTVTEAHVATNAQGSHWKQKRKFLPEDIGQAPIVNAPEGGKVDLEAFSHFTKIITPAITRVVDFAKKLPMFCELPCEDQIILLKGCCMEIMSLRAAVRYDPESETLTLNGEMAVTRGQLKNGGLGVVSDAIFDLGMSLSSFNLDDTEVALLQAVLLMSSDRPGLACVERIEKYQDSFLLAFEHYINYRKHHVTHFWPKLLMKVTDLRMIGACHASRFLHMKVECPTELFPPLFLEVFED
Sequence of zebrafish Thyroid Hormone Receptor beta (TRb), thrb (gene 30607) (Q9PVE4 whole entry, looked up, the tested form may be a part): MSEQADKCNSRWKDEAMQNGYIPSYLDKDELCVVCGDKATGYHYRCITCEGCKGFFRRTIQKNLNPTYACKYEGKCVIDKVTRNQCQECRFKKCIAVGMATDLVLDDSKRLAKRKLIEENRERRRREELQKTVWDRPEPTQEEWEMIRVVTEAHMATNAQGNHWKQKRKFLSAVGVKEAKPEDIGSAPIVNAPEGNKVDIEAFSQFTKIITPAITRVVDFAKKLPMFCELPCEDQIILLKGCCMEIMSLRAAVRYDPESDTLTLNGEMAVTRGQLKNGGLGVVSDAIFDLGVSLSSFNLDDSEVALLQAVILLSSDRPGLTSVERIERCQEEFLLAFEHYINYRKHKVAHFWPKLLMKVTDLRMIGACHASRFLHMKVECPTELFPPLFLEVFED
Sequence of Estrogen receptor beta (Homo sapiens) (Q92731 whole entry, looked up, the tested form may be a part): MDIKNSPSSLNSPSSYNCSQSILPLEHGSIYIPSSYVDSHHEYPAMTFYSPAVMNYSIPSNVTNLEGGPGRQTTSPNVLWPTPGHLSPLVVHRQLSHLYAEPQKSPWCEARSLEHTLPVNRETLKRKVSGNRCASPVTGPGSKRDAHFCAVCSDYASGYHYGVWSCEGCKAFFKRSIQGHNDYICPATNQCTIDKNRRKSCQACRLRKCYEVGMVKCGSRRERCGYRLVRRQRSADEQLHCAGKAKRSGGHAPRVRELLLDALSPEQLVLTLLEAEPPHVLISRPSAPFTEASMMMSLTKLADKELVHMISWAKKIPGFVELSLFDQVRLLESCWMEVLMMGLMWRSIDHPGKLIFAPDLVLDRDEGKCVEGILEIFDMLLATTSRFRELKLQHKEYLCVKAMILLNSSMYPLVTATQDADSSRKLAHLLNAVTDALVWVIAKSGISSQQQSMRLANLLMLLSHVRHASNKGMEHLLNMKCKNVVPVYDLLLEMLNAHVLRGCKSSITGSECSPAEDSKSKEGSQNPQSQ
Sequence of Cytochrome P450 2C18 (Homo sapiens) (P33260 whole entry, looked up): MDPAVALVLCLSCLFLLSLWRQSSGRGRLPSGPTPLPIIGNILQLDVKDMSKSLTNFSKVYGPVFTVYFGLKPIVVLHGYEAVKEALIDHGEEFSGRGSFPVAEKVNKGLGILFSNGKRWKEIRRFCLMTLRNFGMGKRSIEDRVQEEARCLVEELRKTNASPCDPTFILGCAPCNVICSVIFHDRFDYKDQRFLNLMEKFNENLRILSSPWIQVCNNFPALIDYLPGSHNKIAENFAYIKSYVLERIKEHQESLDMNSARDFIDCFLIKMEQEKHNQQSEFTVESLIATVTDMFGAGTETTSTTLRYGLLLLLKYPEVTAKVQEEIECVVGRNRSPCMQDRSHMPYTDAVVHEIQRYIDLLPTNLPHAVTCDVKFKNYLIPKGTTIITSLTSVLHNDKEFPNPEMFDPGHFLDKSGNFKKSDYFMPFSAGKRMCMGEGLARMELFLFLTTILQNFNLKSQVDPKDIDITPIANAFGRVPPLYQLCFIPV
Sequence of Thyroid hormone receptor alpha (Rattus norvegicus) + Thyroid hormone receptor beta (Rattus norvegicus) (P63059 whole entry, looked up): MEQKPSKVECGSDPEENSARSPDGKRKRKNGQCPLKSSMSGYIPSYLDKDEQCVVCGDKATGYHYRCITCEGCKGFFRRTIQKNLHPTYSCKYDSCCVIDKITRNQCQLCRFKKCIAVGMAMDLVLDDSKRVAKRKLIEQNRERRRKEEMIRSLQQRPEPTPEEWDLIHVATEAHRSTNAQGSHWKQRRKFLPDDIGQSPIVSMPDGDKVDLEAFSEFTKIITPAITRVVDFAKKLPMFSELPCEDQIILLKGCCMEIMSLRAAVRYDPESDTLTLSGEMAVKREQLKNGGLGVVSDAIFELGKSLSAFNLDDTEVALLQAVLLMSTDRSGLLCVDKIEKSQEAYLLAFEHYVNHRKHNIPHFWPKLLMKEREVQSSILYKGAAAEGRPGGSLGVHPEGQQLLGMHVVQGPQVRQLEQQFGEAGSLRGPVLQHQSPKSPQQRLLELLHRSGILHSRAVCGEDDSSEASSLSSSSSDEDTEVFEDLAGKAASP
Sequence of Thyroid hormone receptor alpha (Rattus norvegicus) + Thyroid hormone receptor beta (Rattus norvegicus) (P18113 whole entry, looked up): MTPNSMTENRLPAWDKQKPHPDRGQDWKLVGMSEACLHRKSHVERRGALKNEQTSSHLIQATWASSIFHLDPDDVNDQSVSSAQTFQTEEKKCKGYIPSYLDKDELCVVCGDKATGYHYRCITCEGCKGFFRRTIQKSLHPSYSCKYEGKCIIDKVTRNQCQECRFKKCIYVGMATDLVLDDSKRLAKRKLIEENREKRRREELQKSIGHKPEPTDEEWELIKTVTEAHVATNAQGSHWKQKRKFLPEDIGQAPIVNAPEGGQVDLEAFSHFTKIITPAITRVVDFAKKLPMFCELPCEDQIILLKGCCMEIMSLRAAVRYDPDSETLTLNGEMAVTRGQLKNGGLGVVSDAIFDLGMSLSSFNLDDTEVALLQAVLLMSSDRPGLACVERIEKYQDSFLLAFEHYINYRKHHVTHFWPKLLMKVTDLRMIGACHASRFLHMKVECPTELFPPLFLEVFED
Sequence of frog Thyroid hormone Receptor alpha (TRa), thra-a (gene 397942) (P15204 whole entry, looked up, the tested form may be a part): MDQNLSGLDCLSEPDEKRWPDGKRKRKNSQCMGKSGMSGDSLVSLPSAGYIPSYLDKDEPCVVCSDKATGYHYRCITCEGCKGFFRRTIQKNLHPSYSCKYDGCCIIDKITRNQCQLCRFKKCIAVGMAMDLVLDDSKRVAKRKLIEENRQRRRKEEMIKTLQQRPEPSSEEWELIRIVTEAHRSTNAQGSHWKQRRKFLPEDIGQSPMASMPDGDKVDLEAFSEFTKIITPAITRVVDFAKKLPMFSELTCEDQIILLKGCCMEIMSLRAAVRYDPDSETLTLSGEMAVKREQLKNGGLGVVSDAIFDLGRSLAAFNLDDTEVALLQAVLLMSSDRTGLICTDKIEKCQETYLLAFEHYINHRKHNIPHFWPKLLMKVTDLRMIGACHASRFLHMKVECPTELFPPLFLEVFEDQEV

For `O=C(CCl)c1ccccc1`, in experiment [1], the compound was called inactive. Besides, the half-maximal activity concentration (AC50) in experiment [2] was 4.85 µM (active).
For the compound `CC(C)[C@@H](C(=O)O[C@@H](C#N)c1cccc(Oc2ccccc2)c1)c1ccc(Cl)cc1`, the result in experiment [3] was inactive.
As to `CC(C)CCCCCCCOC(=O)c1ccccc1C(=O)OCCCCCCCC(C)C`, the compound was classed as inactive in experiment [4], in [5], in [6], in experiment [7], in experiment [8] and in experiment [9]. Also, the call in experiment [10], in [11], in experiment [12], in experiment [13], in experiment [14] and in [15] was inactive. Moreover, the compound was called inactive (in experiment [17]; in experiment [18]; in experiment [19]; with THRA (gene 7067)). Further, the concentration at half-maximal activity (AC50) in experiment [16] was 100 µM (active).
